Sampled rows, rich in hits. Any-hit rate of the full collection: about 9.4%.
Rab9 promoter act: activates the Rab9 promoter | Huh7 Rab9 promoter-luciferase reporter, luminescence, 24 h | Potency, µM (doses to about 9.22 µM), inactives show at the highest dose activation, negative = inhibition, actives largely listed as activators | hit rate 2.8% among 320,000 | AID 485297; further: % of control where 0% means no effect; nearly all actives have a fitted effect of over 60% in size
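Steps: seed 1500 Huh7 Rab9-luc cells per well, rest 2 h at 37 °C; add compound in DMSO; incubate 24 h; add luciferase reagent, 10 min ambient; read luminescence.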
NPC1 promoter act: activates the NPC1 promoter. Huh7 NPC1 promoter luciferase reporter, 24 h. Potency, µM (top dose mostly 9.22 µM), for the others: top-dose activation, hits mostly activators. hit rate 2.4% among 320,000. AID 485313; further: % of control where 0% means no effect; nearly all actives have a fitted effect of over 60% in size
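Compounds in DMSO were transferred onto Huh7 NPC1-luciferase reporter cells pre-incubated 2 h; after 24 h at 37 °C, Amplite reagent was dispensed and luminescence recorded 10 min later.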
FLuc counter: inhibits or activates purified firefly luciferase, miR-21 counter-screen; Potency, µM (highest dose often 57.5 µM), for inactives: at the top dose activity change, negative = inhibition, hits mostly inhibitors; P08659; AID 588342; hit rate 6.9% among 360,000; purified FLuc, Km substrates, luminescence inhibition;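 further: plate controls were vehicle for no effect and reference inhibitor for full effect; nearly all actives have a fitted effect of over 55% in size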
Target sequence (P08659 whole entry, looked up): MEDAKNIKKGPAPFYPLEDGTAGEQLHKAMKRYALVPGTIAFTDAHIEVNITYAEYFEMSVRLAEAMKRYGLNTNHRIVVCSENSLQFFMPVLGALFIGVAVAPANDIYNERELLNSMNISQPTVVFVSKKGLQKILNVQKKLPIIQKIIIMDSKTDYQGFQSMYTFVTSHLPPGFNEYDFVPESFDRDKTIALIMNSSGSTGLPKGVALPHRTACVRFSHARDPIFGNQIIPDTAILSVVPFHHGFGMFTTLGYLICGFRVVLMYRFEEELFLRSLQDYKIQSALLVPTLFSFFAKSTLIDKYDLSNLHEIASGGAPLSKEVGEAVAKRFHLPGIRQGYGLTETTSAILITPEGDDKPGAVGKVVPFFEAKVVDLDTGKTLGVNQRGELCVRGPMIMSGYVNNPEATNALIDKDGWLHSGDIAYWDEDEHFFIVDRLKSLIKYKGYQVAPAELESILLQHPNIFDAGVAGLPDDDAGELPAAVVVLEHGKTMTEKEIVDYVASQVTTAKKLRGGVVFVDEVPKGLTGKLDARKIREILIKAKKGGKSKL
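Biochemical qHTS of compounds, final roughly 60 µM downward over six points, against 10 nM purified firefly luciferase using Km concentrations of substrates (10 uM D-luciferin, 10 uM ATP) in Tris acetate pH 7.5 buffer; luminescence output.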
ELG1 DNA repair: inhibitors of ELG1-dependent DNA repair in HEK293T cells; hit rate 2.3% among 330,000; AID 504467; Potency, µM (titrated, usually from 46.1 µM), without a hit: at the top dose activity change, negative = inhibition, hits mostly inhibitors; HEK293T ELG1-luciferase reporter, luminescence, 16 h; DNA damage induced by 5-fluorouridine; further: on the % scale 0 is the no-effect control and ±100 the full control effect; nearly all actives have a fitted effect of over 55% in size
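Reporter activity after DNA damage by 5-fluorouridine is monitored. Compound-treated cells incubate 16 hr at 37 °C, then ONE-Glo is added for 30 min before luminescence reading.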
SMN2 splice enh: enhancers of SMN2 splice variant expression; HEK293 SMN2-luciferase splicing reporter, luminescence, 30-36 h; Potency, µM (highest dose often 46.1 µM), for the others: at the highest dose activity change, positive = activation, actives largely listed as activators; hit rate 2.8% among 210,000; further: % of control where 0% means no effect; nearly all actives have a fitted effect of over 55% in size
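qHTS luciferase splicing reporter: luminescence rises when SMN2 exon 7 is included in transfected HEK293 cells. Compound exposure lasted 30-36 h at 37C, with 4.5 mM final sodium butyrate as control, followed by a ONE-Glo read.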
ELG1 genotoxic: genotoxicity induction in ELG1-luciferase HEK293T cells; HEK293T ELG1-luciferase reporter, luminescence, 16 h; hit rate 1.3% among 330,000; Potency, µM (series often up to 46 µM), for the others: top-dose activity change, positive = activation, actives largely listed as activators; further: % of control where 0% means no effect; nearly all actives have a fitted effect of over 60% in size
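ELG1-luciferase HEK293T cells, 2,000/well; compound pinned in; 16 hr, 37 °C, 5% CO2; ONE-Glo, 30 min RT; luminescence on CCD imager.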
* = called active by the depositor; ? = inconclusive; / = no result shown; [ ] = another dose, or the depositor's remark. The call rests on the fitted dose curve; in most records, active means well fitted curve in the direction sought with a large enough effect; inconclusive means small, poorly fitted or top-dose-only effect, or another doubt; inactive means no such curve, though single readings can be large; an effect the other way counts as inactive or inconclusive. Potency means the concentration at half of the fitted maximal effect.

SMILES	Rab9 promoter act	NPC1 promoter act	FLuc counter	ELG1 DNA repair	SMN2 splice enh	ELG1 genotoxic
COc1ccc(-c2csc(Nc3cccc(C)n3)n2)cc1C	1.6µM*	2.2µM*	3.4µM*	?	/	?
COc1ccc2oc(-c3ccc(C)c(NC(=O)c4ccc(N5CCCCC5)c([N+](=O)[O-])c4)c3)nc2c1	/	/	-11%	/	10%	/
CCC(C)NC(=O)CSc1nnc(-c2cc(-c3ccc(C)cc3)nc3ccccc23)n1N (stereo not drawn)	0%	-1%	11µM*	?	-5%	-5%
COc1ccc(CN2CCN(C(=O)CCC(=O)Nc3nnc(C4CCCCC4)s3)CC2)cc1F	-24%	-20%	-8%	5.8µM*	/	-7%
COCCNC(=O)c1cc2sc3ccccc3c2s1	2.8µM*	?	11µM*	?	14µM*	15µM*
C/C(=N\NC(=O)Cc1csc(N2CCOCC2)n1)c1ccccc1	-2%	7%	-8%	-20%	-21%	-2%
Cc1ccc[n+](CC(=O)c2ccc(-c3ccccc3)cc2)c1	-6%	-2%	1%	?	-30%	-7%
CC(C)[C@H](NC(N)=O)C(=O)Nc1ccc(OCc2ccccc2)cc1	19%	3%	-11%	8%	1%	0%
Cc1ccc(NC(=O)c2cc(S(=O)(=O)N3CCC4(CC3)OCCO4)ccc2F)cc1Cl	/	/	-8%	/	/	/
CCc1ccccc1OCC(=O)Nc1cc(S(=O)(=O)N2CCOCC2)ccc1N1CCCCC1	-3%	-5%	4%	?	/	-11%
Cc1ccccc1C(=O)Nc1nnc(-c2ccco2)s1	0.32µM*	0.56µM*	1.5µM*	?	2µM*	1.5µM*
CCOC(=O)N1CCN(C(=O)c2ccc3c(c2)sc2nc(-c4ccccc4)cn23)CC1	3.2µM*	3.5µM*	21µM*	?	-32%	1%
C=CCNC(=S)NC(=O)c1ccc(C)c(Br)c1	?	20%	17µM*	?	14µM*	?
O=C(O)C=C1CCN(c2ncc(C(F)(F)F)cc2Cl)CC1	?	?	19µM*	?	14%	8%
Cc1ccc(/C=C/C(=O)c2ccc([N+](=O)[O-])o2)cc1	-38%	-32%	?	?	/	-9%
Cn1c(=O)n(Cc2ccccc2F)c(=O)c2c1nc1n2CCN1Cc1ccco1	-1%	-6%	-2%	?	-48%	3%
CCc1ccccc1NC(=O)Cn1nc(C)c2nn(-c3ccc(Cl)cc3)c(C)c2c1=O	/	/	-2%	/	/	/
CCOc1cccc(C(=O)Nc2cccc(C(C)=O)c2)c1	22%	6%	?	27%	?	0%
COc1ccc(N=Cc2c[nH][nH]c2=O)cc1	1%[1.84 µM]	2%	-15%	-11%	-7%	3%
Cc1cc(C)cc(N=c2c([N+](=O)[O-])nn(-c3ccc4c(c3)OCCO4)n2O)c1	-36%	-29%	-17%	1%	-17%	-12%
Cc1nn(-c2ccccc2)c(Cl)c1/C=N/NC(=O)c1ccnn1C	2.8µM*	1.4µM*	2.7µM*	?	/	15µM*
COc1ccc(-c2sc3cc4c(cc3c2C#Cc2cncn2C)OCO4)cc1	/	/	/	-14%	/	3%
CC(C)=C(C#N)c1nc2ccccc2s1	-9%	-1%	-14%	5%	-4%	0%
COc1cc(C=C2C(=O)c3ccccc3C2=O)cc(OC)c1	2%	-3%	-15%	14%	/	1%
CC(C)C(=O)N1CCN(c2ccc(NC(=O)c3ccc4c(c3)OCCO4)cc2Cl)CC1	-2%	6%	4.3µM*	5.8µM*	-41%	-34%
COc1ccc(CNC(=O)CSCc2ccc(C)cc2)c(OC)c1	/	/	1%	/	/	/
O=c1c(-c2nc3ccccc3s2)cccn1Cc1ccc(Cl)cc1	?	22%	13µM*	?	-20%	?
Cc1ccc(C(=O)N(Cc2ccco2)Cc2sccc2C)cc1	/	/	?	/	-2%	/
Cc1ccc(NC(=O)C2CCN(c3nn4cc(-c5ccc(C)cc5)nc4s3)CC2)cc1	/	/	32%	/	/	/

Assay outcomes deposited in PubChem BioAssay by National Center for Advancing Translational Sciences (NCATS).
